Shown is part of a subset that was picked to be rich in hits.
Shiga toxin inh = inhibitors of Shiga toxin in Vero cells; Vero cells, Shiga toxin protein synthesis inhibition reporter; inhibition, % at 38.7 µM; 290,000 tested, 9.2% active; AID 2315; in the data active means inhibition mostly above about 28%, no sharp cut-off; inactive means mostly below about 43%; further: 0% is about no effect
Giardia FBPA inh-1 = blocks Giardia fructose-bisphosphate aldolase activity; Potency, µM (titrated, usually from 59.6 µM), without a hit: at the highest dose activity, negative = inhibition, hits mostly inhibitors; AID 2451; 290,000 tested, 0.71% active; purified Giardia FBPA; A8B2U2; further: potency means the concentration at half of the fitted maximal effect; on the % scale 0 is the no-effect control and ±100 the full control effect; nearly all actives have a fitted effect of over 55% in size
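Giardia FBPA (40 nM reagent) was preincubated 10 min at RT with compound (up to 57.5 uM final), then substrate plus GAPDH/TPI/NAD/arsenate coupling system with diaphorase/resazurin was added; resorufin fluorescence (525/598 nm) was read after 20 min.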
RE007 growth inh = less growth of the S. pombe RE007 Vpr strain | S. pombe RE007 Vpr strain, BacTiter-Glo ATP luminescence, 24 h | Potency, µM (titrated, usually from 92.2 µM), without a hit: top-dose activity change, negative = less growth, usual class: inhibitors | 360,000 tested, 0.21% active | AID 651644; active means well fitted falling curve with a large enough effect; inconclusive means small, poorly fitted or top-dose-only effect; inactive means no such curve, though single readings can be large or run the other way; further: potency means the concentration at half of the fitted maximal effect; on the % scale 0 is the no-effect control and ±100 the full control effect; nearly all actives have a fitted effect of over 50% in size
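Fission yeast RE007 carrying one integrated HIV-1 vpr copy, seeded at OD 0.01 in PMG+AL medium with 23 nL pinned compound. Grown 24 h at 30 degrees; viability read by BacTiter-Glo luminescence after 5 min.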
LmPK inhibitor = LmPK (Leishmania mexicana) enzyme inhibition. Q27686. 290,000 tested, 0.37% active. Potency, µM (top dose mostly 57.5 µM), for inactives: top-dose activity change, negative = inhibition, hits mostly inhibitors. purified LmPK, Kinase-Glo ATP luminescence, 1 h; further: potency means the concentration at half of the fitted maximal effect; on the % scale 0 is the no-effect control and ±100 the full control effect
Target sequence (Q27686 whole entry, looked up): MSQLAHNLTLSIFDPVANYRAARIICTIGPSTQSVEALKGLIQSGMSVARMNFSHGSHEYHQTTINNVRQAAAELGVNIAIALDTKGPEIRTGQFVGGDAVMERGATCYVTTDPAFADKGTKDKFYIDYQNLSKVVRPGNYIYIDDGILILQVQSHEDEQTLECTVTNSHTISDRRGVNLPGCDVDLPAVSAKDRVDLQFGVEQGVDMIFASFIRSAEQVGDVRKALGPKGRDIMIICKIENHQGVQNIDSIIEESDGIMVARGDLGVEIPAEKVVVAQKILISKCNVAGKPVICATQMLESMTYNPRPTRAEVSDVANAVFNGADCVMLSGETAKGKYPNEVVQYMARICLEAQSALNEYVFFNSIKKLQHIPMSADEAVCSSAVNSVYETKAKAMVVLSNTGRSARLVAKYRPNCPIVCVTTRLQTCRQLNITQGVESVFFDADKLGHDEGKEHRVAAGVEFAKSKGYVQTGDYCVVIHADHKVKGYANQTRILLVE
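ATP generated from ADP (0.1 mM) and PEP (0.5 mM) by 0.1 nM LmPK over 1 h at room temperature (pH 7.2 imidazole buffer) was detected by coupled luciferase luminescence. Values were normalized to uninhibited and no-enzyme wells.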
CHX counter = affects cycloheximide protein synthesis inhibition readout, counter-screen; cell reporter, cycloheximide protein synthesis inhibition counterscreen; max response, %; 300,000 tested, 12% active; AID 2314; in the data active means max response mostly above about 13%, no sharp cut-off; inactive means mostly below about 14%; further: read at 38.3 µM for the half of the compounds with a filed dose; 0% is about no effect
Tb PYK inh = T. brucei pyruvate kinase inhibition; TbPYK enzyme, Kinase-Glo Plus ATP luminescence, 45 min; Potency, µM (doses to about 76.8 µM), for the others: top-dose activity, negative = inhibition, most hits filed as inhibitors; 410,000 tested, 0.12% active; further: potency means the concentration at half of the fitted maximal effect; on the % scale 0 is the no-effect control and ±100 the full control effect; nearly all actives have a fitted effect of over 50% in size
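Quantitative HTS: titrated library compounds versus trypanosomal pyruvate kinase in TEA buffer (pH 7.2) containing KCl, MgCl2, BSA and Tween-20. Reactions were initiated with ADP, 130 uM final. Kinase-Glo Plus luminescence was read after 45 min at RT.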
Giardia growth = blocks growth of Giardia lamblia trophozoites | shares compounds with Giardia FBPA inh-1 | Potency, µM (series often up to 57.5 µM), for the others: top-dose activity change, negative = inhibition, usual class: inhibitors | Giardia lamblia trophozoite growth inhibition | 1,500 tested, 5% active;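 further: potency means the concentration at half of the fitted maximal effect; trophozoites exposed to compound for 48 h at 37 °C; on the % scale 0 is the no-effect control and ±100 the full control effect; nearly all actives have a fitted effect of over 70% in size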
Mammalian tox = toxic to mammalian cells in Giardia aldolase counter-screen; shares compounds with Giardia FBPA inh-1; mammalian cell viability counter-screen, qHTS; Potency, µM (series often up to 57.5 µM), for inactives: at the top dose viability change, negative = toxicity, most hits filed as inhibitors; 1,500 tested, 4% active; AID 2786;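 further: Chinese hamster ovary cells used as mammalian cytotoxicity surrogate; viability measured as cellular ATP by luminescence; potency means the concentration at half of the fitted maximal effect; compound exposure lasted 48 h before reading; on the % scale 0 is the no-effect control and ±100 the full control effect; nearly all actives have a fitted effect of over 60% in size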
Giardia FBPA inh-2 = confirmation of Giardia fructose-bisphosphate aldolase inhibitors | Potency, µM (titrated, usually from 57.5 µM), without a hit: top-dose activity change, negative = inhibition, hits mostly inhibitors | 1,500 tested, 5% active | shares compounds with Giardia FBPA inh-1 | purified Giardia aldolase enzyme activity, qHTS; further: potency means the concentration at half of the fitted maximal effect; on the % scale 0 is the no-effect control and ±100 the full control effect; nearly all actives have a fitted effect of over 45% in size
Rabbit FBPA inh = rabbit FBP aldolase inhibition by Giardia aldolase hits; AID 2794; 1,500 tested, 4% active; Potency, µM (doses to about 57.5 µM), for inactives: top-dose activity, negative = inhibition, usual class: inhibitors; Rabbit muscle FBPA enzyme inhibition, selectivity counter-screen; shares compounds with Giardia FBPA inh-1; further: potency means the concentration at half of the fitted maximal effect; on the % scale 0 is the no-effect control and ±100 the full control effect; nearly all actives have a fitted effect of over 60% in size
Target sequence (P00883 whole entry, looked up): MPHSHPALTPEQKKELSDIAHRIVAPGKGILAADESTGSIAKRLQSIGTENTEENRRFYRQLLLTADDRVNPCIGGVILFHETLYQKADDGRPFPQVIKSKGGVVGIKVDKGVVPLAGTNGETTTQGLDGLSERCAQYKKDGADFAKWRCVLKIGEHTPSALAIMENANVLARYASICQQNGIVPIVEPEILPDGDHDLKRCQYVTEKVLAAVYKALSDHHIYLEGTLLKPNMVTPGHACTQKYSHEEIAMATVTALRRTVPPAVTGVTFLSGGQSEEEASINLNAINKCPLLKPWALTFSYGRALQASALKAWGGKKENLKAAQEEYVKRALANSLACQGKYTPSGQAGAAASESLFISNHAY
GAPDH counter = GAPDH inhibition flagged for Giardia aldolase hits. shares compounds with Giardia FBPA inh-1. GAPDH coupling enzyme counterscreen, biochemical, qHTS. Potency, µM (highest dose often 57.5 µM), for the others: at the highest dose activity change, negative = inhibition, hits mostly inhibitors. 1,500 tested, 6% active. AID 2795; further: potency means the concentration at half of the fitted maximal effect; on the % scale 0 is the no-effect control and ±100 the full control effect; nearly all actives have a fitted effect of over 55% in size
An asterisk follows results filed as active; ? = inconclusive; . = no result given; [ ] = dose if it differs, or a comment. Unless noted, the call rests on the fitted dose curve; in most records, active means well fitted curve in the direction sought with a large enough effect; inconclusive means small, poorly fitted or top-dose-only effect, or another doubt; inactive means no such curve, though single readings can be large; an effect the other way counts as inactive or inconclusive.

SMILES | Shiga toxin inh | Giardia FBPA inh-1 | RE007 growth inh | LmPK inhibitor | CHX counter | Tb PYK inh | Giardia growth | Mammalian tox | Giardia FBPA inh-2 | Rabbit FBPA inh | GAPDH counter
CC(=O)c1ccc(-c2cnc3c(NC=O)cc(-c4ccccc4Oc4ccccc4)cn23)cc1 | . | . | -8%[18.4 µM] | . | . | 6% | . | . | . | . | .
CCOc1ccc(OCCSc2nnnn2-c2ccccc2)cc1 | -7 | 1% | -5% | -5% | -1 | 5% | . | . | . | . | .
COCc1nnc(NC(=O)c2ccc(S(=O)(=O)N3CCOCC3)cc2)o1 | -6 | 22µM* | -5% | 4% | -3 | 6% | ? | -3% | 4% | 18% | 5%
CC(C)N1CCc2c(sc(NC(=O)Cc3ccccc3)c2C(N)=O)C1 | -4 | 13µM* | 0% | -6% | -4 | -2% | ? | 11% | 9% | 8% | 9%
COc1cccc(CN2CCc3nc(N4CCN(c5ncccn5)CC4)ncc3C2)c1 | . | . | . | . | . | -1% | . | . | . | . | .
CCOC(=O)C1=C(O)/C(=C/c2ccc(CNC(=O)C(=O)Nc3ccc(C)cc3)o2)N=C1C | -10 | 4.5µM* | 1% | -4% | 0 | -10% | ? | ? | -28% | -13% | 6%
O=C(c1ccc2c(c1)N(Cc1cccc(Cl)c1)C(=O)c1ccccc1S2(=O)=O)N1CCC(Cc2ccccc2)CC1 | . | . | . | . | . | 2% | . | . | . | . | .
Cc1ccc(S(=O)(=O)N2CCC(C(=O)NC3CC(C)(C)NC(C)(C)C3)CC2)cc1 | -6 | . | -13% | -13% | -2 | 1% | . | . | . | . | .
O=[N+]([O-])c1ccc(N2CCN(CCOc3nonc3-c3ccccc3)CC2)c(Cl)c1 | -3 | . | 5% | -1% | 15 | 0% | . | . | . | . | .
NC(=O)C1CCN(CC(=O)Nc2nccs2)CC1 | . | 3.5µM* | -9% | 0% | -2 | 5% | ? | -6% | -25% | 1% | 14%
C[C@@H]1CN([C@H](C)CO)C(=O)CCCn2cc(nn2)CO[C@H]1CN(C)S(=O)(=O)c1cccc(C#N)c1 | . | . | 27% | . | . | 9% | . | . | . | . | .
O=C(NC(CSC(=O)c1ccccc1)C(=O)O)OCc1ccccc1 (configuration not stated) | . | . | 27% | . | . | 1% | . | . | . | . | .
CNC(=S)Nc1ccc(N2CCCC2)c(S(=O)(=O)Nc2ccc(OC)cc2)c1 | . | . | -6% | . | . | 3% | . | . | . | . | .
COc1cccc(NC(=S)NC(=O)c2cccnc2)c1 | 39* | 3.5µM* | 0% | -7% | 18* | -7% | -58%[38.3 µM] | -10% | 0% | -4% | 2%
Cc1ccc(SCCN2CCN(C)CC2)cc1 | -7 | 22µM* | 14% | -3% | 1 | 0% | -8%[10.4 µM] | -5% | 2% | 4% | 8%
COc1ccc(S(=O)(=O)NCCc2sc(-c3ccccc3)nc2C)cc1OC | . | . | . | . | . | -2% | . | . | . | . | .
Cc1ccc(CN(Cc2ccccc2)C(=S)NCC(=O)NCc2cccnc2)o1 | -7 | 16µM* | 4% | -12% | 12 | -22% | -12% | -12% | 3% | 5% | 4%
Cc1ccc(NC(=S)Nn2cnnc2)c(C)c1 | -13 | 13µM* | . | 5% | -2 | . | -17% | 13% | -1% | 10% | 11%
Cc1c(C(=O)N2CCCCC2)c(S(=O)(=O)Nc2ccc(F)cc2F)c(C)n1C | 2 | 11% | -7% | 0% | 10 | 1% | . | . | . | . | .
CN(CC(=O)Nc1ccc(Cl)c(C(F)(F)F)c1)C(=O)Cc1ccsc1 | . | . | -1% | . | . | 11% | . | . | . | . | .
O=c1[nH]c(-c2ccccc2)nn1-c1ccc(Br)cc1Br | 5 | -8% | 12% | 4% | 0 | -2% | . | . | . | . | .
CN(C)S(=O)(=O)c1ccc(Cl)c(NC(=O)CN2CCCC2)c1 | 26 | 2% | 3% | 7% | -1 | -4% | . | . | . | . | .
COC(=O)c1ccc(CC(=O)c2c(C)cc(O)cc2O)o1 | -14 | 16µM* | 5% | 5% | -7 | -23% | -16% | 6% | 16µM* | 40µM* | ?
O=C(C1CCCN(Cc2ccccc2F)C1)N1CCCCC1 (configuration not stated) | -8 | 13µM* | -13% | -3% | -5 | 24% | -3%[10.4 µM] | -6% | 4% | 12% | 12%
COC(=O)/C=C1\S/C(=N\N=C\CC(=O)OC)NC1=O | -5 | 16µM* | -7% | 1% | -2 | -8% | 19% | 14% | -6% | 3% | -11%
SMILES | Shiga toxin inh | Giardia FBPA inh-1 | RE007 growth inh | LmPK inhibitor | CHX counter | Tb PYK inh | Giardia growth | Mammalian tox | Giardia FBPA inh-2 | Rabbit FBPA inh | GAPDH counter
CC(C)c1ccc(/C=N/N2CCCCC2)cc1 | 139* | 14µM* | 10% | 0% | 31* | -14% | -15%[10.4 µM] | -1% | -8% | -5% | -6%
S=C(Nc1nc2c(s1)CCCC2)NC1CC1 | 77* | 14µM* | -10% | 3% | 52* | -11% | -13% | 3% | 3% | 2% | 2%
COc1ccc(CN2CCN(Cc3ccc(C)cc3)CC2)c(OC)c1 | 20 | 14µM* | -13% | -3% | -6 | 1% | 19% | 1% | 3% | 1% | -2%
COc1ccc2[nH]cc(CCNC(=O)/C=C/[C@H]3O[C@@H](n4cc(C)c(=O)[nH]c4=O)C[C@@H]3O)c2c1 | . | . | 10% | . | . | 2% | . | . | . | . | .
O=C(CSc1cn(CCNC(=O)c2ccccc2F)c2ccccc12)Nc1ccc2c(c1)OCCO2 | . | . | . | . | . | 2% | . | . | . | . | .
CC1=C(C(=O)Nc2ccc(Cl)cc2)C(c2cccs2)n2nc(SCc3cccc(C)c3)nc2N1 (configuration not stated) | . | . | . | . | . | 2% | . | . | . | . | .
O=C(NNC(=S)Nc1cccc(C(F)(F)F)c1)c1ccncc1 | . | . | -2% | . | . | -19% | . | . | . | . | .
N#Cc1ccccc1S(=O)(=O)N1CCN(CC(O)COc2ccccc2F)CC1 (configuration not stated) | 3 | 16µM* | -9% | 0% | -6 | -1% | ? | -10% | 8% | 3% | 9%
CC(=O)c1c(NCCc2ccccc2)nc(=S)n(-c2ccccc2)c1C | -4 | -1% | -17% | -8% | 9 | 4% | . | . | . | . | .
Cn1c(-c2cccc([N+](=O)[O-])c2)cnc1NCc1cccc(F)c1 | -2 | 28µM* | -5% | -11% | -4 | 20% | -9%[10.4 µM] | -21% | -5% | 3% | 5%
O=C(COc1cccnc1[N+](=O)[O-])N1CCN(C(=O)c2ccco2)CC1 | -5 | 18µM* | 0% | 2% | -8 | -6% | 6%[10.4 µM] | 2% | -6% | 8% | -2%
N[C@H](CSSC[C@@H](N)C(=O)O)C(=O)O | -3 | 3% | . | . | -3 | . | . | . | . | . | .

Assay outcomes deposited in PubChem BioAssay by National Center for Advancing Translational Sciences (NCATS).
